IP6K1 inhibitor = blocks human inositol hexakisphosphate kinase 1. activity change, % (series mostly up to about 58 µM). Q92551. AID 1645851. IP6K1 kinase, ADP-Glo luminescence, 2 h; hits give low values. 140,000 tested, 0.81% active; in the data active = activity change below about -25%; note: % is set by controls: 0 for no effect and ±100 for the full control effect
Target sequence (Q92551 whole entry, looked up): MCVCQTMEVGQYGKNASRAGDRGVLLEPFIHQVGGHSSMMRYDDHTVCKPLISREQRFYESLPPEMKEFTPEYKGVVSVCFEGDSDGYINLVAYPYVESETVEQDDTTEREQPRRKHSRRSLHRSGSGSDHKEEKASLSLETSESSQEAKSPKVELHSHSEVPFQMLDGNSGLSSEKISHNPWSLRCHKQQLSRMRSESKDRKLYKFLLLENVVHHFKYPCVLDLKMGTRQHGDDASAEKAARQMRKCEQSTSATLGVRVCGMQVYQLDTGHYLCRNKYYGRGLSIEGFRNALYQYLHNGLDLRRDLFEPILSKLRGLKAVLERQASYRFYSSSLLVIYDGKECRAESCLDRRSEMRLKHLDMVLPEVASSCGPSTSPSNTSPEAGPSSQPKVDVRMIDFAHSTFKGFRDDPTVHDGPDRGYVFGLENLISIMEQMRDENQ
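ADP-Glo luminescence measures ADP made by human IP6K1 during a 2 h RT reaction with ATP/IP6 (mix at 1.3 mM/130 uM); top library doses 57.5 and 19.1 uM final.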
SNCA expr inhib = reduces expression of the alpha-synuclein gene | HEK-293 SNCA-luciferase knock-in, luminescence, 24 h | 140,000 tested, 0.17% active | Potency, µM (doses to about 57.2 µM), for the others: top-dose activity change, negative = inhibition, hits mostly inhibitors;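 note: potency is the fitted concentration of half-maximal effect; plate controls were DMSO cells for no effect and cell-free wells for full effect; nearly all actives have a fitted effect of over 45% in size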
KDM5B inh = inhibitors of human KDM5B histone demethylase. Q9UGL1. KDM5B demethylase, FDH-coupled NADH fluorescence (FDH is formaldehyde dehydrogenase). Potency, µM (series often up to 57.7 µM), usual class: inhibitors. 220,000 tested, 2.6% active. AID 1347165; note: potency is the fitted concentration of half-maximal effect; 0% is about no effect; nearly all actives have a fitted effect of over 70% in size
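KDM5BΔAP (200 nM final) in 50 mM HEPES pH 7.5, 0.01% Tween-20 was preincubated 10 min at RT with compound over a concentration range. Substrate mix (H3K4me3 12.5 µM, α-KG 25 µM, Fe²⁺, ascorbate, NAD⁺, FDH) was added, and NADH fluorescence change over 30 min gave dose-response curves.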
SNCA viab count = cell viability loss counter-screen | HEK-293-SNCA-luc viability, GF-AFC fluorescence, 24 h | Potency, µM (titrated, usually from 57.1 µM), for the others: at the highest dose activity change, negative = cytotoxicity, hits mostly cytotoxic | 150,000 tested, 0.12% active;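 note: potency is the fitted concentration of half-maximal effect; 0% = DMSO-treated cells and -100% = medium-only wells without cells; nearly all actives have a fitted effect of over 30% in size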
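Cytotoxicity counterscreen: after 24 h compound treatment of genome-edited SNCA-luciferase HEK-293 cells, live-cell protease substrate GF-AFC read by fluorescence after 30 min; activity scaled between DMSO (0%) and medium-only (-100%), curves Hill-fitted.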
Active calls of the source: *; i = inactive; ? = inconclusive; nt = no result given; [ ] = remark or other dose. Hits are enriched below; roughly 2.8% of the tested compounds scored in any of these assays. Unless noted, calls come from the whole dose curve; as a rule, active = well fitted curve in the direction sought with a large enough effect; inconclusive = small, poorly fitted or top-dose-only effect, or another doubt; inactive = no such curve, though single readings can be large; an effect the other way counts as inactive or inconclusive.

SMILES	IP6K1 inhibitor	SNCA expr inhib	KDM5B inh	SNCA viab count
O=C1CCN(C(=O)[C@@H]2CCCN2Cc2ccc(F)cc2F)CCCCCCN1	2	-13%	?	7%
CN1CC(=O)N(C2CCNC2)Cc2c(NCC3CC3)ncnc21 (centres undefined)	-2	-16%	89µM*	-1%
O=C(O)c1nn(CC(=O)N2CCCCCCC2)c(=O)c2ccccc12	nt	nt	i	nt
Cc1cc(C)c(NC(=O)c2nn(C(C)C)c(=O)c3ccccc23)c(Cl)c1	nt	nt	i	nt
CCCOc1ccc(C(=O)N(Cc2ccc(N(C)C)cc2)CC2CCCO2)cc1 (centres undefined)	-10	15%	i	-9%
Cc1cc(C)c(CNC(=O)c2nc(-c3ccc(CO)cc3)cc3c2ccn3C)c(=O)[nH]1	1	-19%[87.6 µM]	35µM*	-21%[87.6 µM]
COCCNC(=O)c1cc(C2CC2)nc2c1c(C1CCCN1)nn2-c1ccccc1 (centres undefined)	9	203%	i	2%
CC(C)c1cc(C(=O)NC2CCN(c3ncccc3C#N)CC2)n(C)n1	-5	?	22µM*	-18%
CC(C)n1cc2cc(C(=O)NCc3cnccn3)sc2c1	5	-15%	16µM*	5%
Cc1[nH]cnc1C(=O)O	nt	nt	i	nt
CCCC(=O)N1CCC(O)(c2ccccc2)[C@H](N2CCCC2)C1 (some centres undefined)	22	3%	10µM*	1%
Cc1ccc(S(=O)(=O)N2CCCC(CCC(=O)N3CCCCC3)C2)cc1 (centres undefined)	0	0%	i	-15%
CN(Cc1ccccc1)C(=O)CNC(=O)Nc1ccccc1	nt	nt	i	nt
O=C(CNC(=O)C1CC(=O)N(c2ccc(F)cc2)C1)NCCc1c[nH]c2ccccc12 (centres undefined)	nt	nt	i	nt
CCCCc1nn(CC(=O)NC[C@H]2CCc3ccccc3O2)c(=O)n1CC	12	-5%	i	1%
O=C(NCCNC(=O)C1CCCC1)c1cccc(-c2ccsc2)c1	-5	-4%[87.6 µM]	nt	2%[12.5 µM]
COc1ccc(-c2ccnc3nc(C4CCC4)nn23)cc1OC	6	32%	?	5%
CCN(Cc1nccn1C)C(=O)c1cc(-c2cnc(N)nc2)nc2c(C)cccc12	8	3%	28µM*	4%
Cc1ccc(CN(C)C(=O)Cc2c[nH]c3ccccc23)o1	nt	nt	i	nt
CCc1nc(N2CCOCC2)ncc1C(=O)O	-21	-2%	25µM*	3%
COc1ccc(Nc2nc3ccccc3nc2NS(=O)(=O)c2ccc(C)cc2)cc1Cl	nt	nt	i	nt
Cc1noc(C)c1-c1cc(-c2cccnc2)cn2cncc12	-21	2%[87.6 µM]	35µM*	11%[87.6 µM]
COc1ccc(N2C(=O)C3(CCCCC3)C2C(=O)NCCCN2CCCC2)cc1 (centres undefined)	-10	-21%	i	-9%
CC(C)Oc1ccc2c(NC(=O)C3CCOC3)nn(Cc3ccccc3)c2c1 (centres undefined)	5	-22%	i	3%
CCCCc1ccc(NC(=S)NCCCOC(C)C)cc1	nt	nt	i	nt
SMILES	IP6K1 inhibitor	SNCA expr inhib	KDM5B inh	SNCA viab count
Cc1ccccc1-c1cc(C(=O)NCc2cccnc2)c2c(c1)N(C)CCO2	-18	?	35µM*	-18%[87.6 µM]
COc1cc2ncnc(Nc3ccc(F)c(Cl)c3)c2cc1NC(=O)/C=C/CN1CCCCC1	2	nt	nt	24µM*
CC(CO)Nc1ncnc2c1CN(C1CCCNC1)C(=O)CN2C (centres undefined)	-5	6%	?	1%
Cc1ccc(CS(=O)(=O)c2ncc(Cl)c(C(=O)Nc3nnc(C(C)C)s3)n2)cc1	-11	?	i	25µM*
COc1ccc2c3c1CN(C(=O)Cc1cccs1)CC3=CC(C)(C)CO2	18	nt	nt	nt
CN1CCCCC12Cc1ccccc1CN(C(=O)c1ccccc1)C2 (centres undefined)	-6	5%	56µM*	-4%
CC[C@H]1CN(S(=O)(=O)c2c(C)noc2C)CC[C@H]1CC(=O)NCc1cccc2ccccc12	-4	-29%	i	-16%
Cn1ncc2c(C(=O)NCc3ccccc3F)cc(-c3ccccc3C(F)(F)F)nc21	3	nt	nt	nt
CNC(=O)c1cc(C2CC2)nc2c1c(C1CCN(C(=O)N(C)C)CC1)nn2C	-7	nt	nt	nt
CS(=O)(=O)c1ncc(Cl)c(C(=O)N2CCN(c3cccc(Cl)c3)CC2)n1	-26*	?	i	?
COc1ccc(CNC(=O)c2cc(-c3ccccc3C(F)(F)F)nc3[nH]ncc23)cc1OC	20	nt	nt	nt
COc1cccc(-c2cc3c(=O)n(CCNC(=O)Cc4ccc(F)cc4)ccn3n2)c1	-6	21%	i	-2%
COc1cc(O)c2c(c1)C1OC1C[C@H](O)[C@H](O)C(=O)C=CC[C@H](C)OC2=O (some centres undefined)	nt	-20%	nt	?
